Measurements as given in ChEMBL document CHEMBL4513216, “Probing the Open Global Health Chemical Diversity Library for Multistage-Active Starting Points for Next-Generation Antimalarials” (ACS Infect Dis, 2020).
In all, about 69,000 compounds went through this assay and about 8,600 (12%) showed an effect of 50% or more. This excerpt belongs to a sample that is enriched for strong results.

The molecules below were run on Plasmodium berghei (assay: Screen against P. berghei liver stage (PbLuc), transformed with Luciferase, at 10uM). Settings: tested at 10 uM.
Format: functional, HepG2

Row | SMILES | INHIBITION [%]
1 | O=C(O)[C@@H]1CN(C(=O)c2ccc(O)cc2)C[C@H]1c1cccc(F)c1 | -19.5
2 | CC(C)(C)CN1CCCC(O)(CN2CCc3[nH]ncc3C2)C1=O (centres undefined) | 22.6
3 | COc1ccc2c(c1)OCC(Cc1cncc(N)c1)C2 (centres undefined) | 61.1
4 | CS(=O)(=O)c1snnc1C1CCCN(Cc2ccncc2)C1 (centres undefined) | 9.93
5 | O=C(NCC1(O)CCC1)c1c(O)cc(Cl)cc1Cl | 31
6 | Cc1n[nH]c(C)c1S(=O)(=O)N1CCC(Oc2ccccc2F)CC1 | 1.62
7 | CNC(=O)c1cc2c(nc1NCC(C)C)CCN(S(C)(=O)=O)CC2 | -26.1
8 | CNC(=O)NCC1CCC2(CCN(C(=O)c3ccccn3)CC2)CO1 (centres undefined) | 35.8
9 | CN(C)C1CCC2(CCN(Cc3cccnc3)CC2)c2ccccc21 (centres undefined) | 50.4
10 | Cn1nc(C(=O)NC2CCCCC2)cc1NC(=O)C1CC1 | 53.5
11 | CNC(=O)CN1CCCC12CCN(Cc1c[nH]cn1)CC2 | 19.5
12 | COCC(c1cccc(C(F)(F)F)c1)N(C)C(=O)c1ccoc1 (centres undefined) | 40.49
13 | CCNC(=O)Cc1n[nH]c(-c2cncc(Br)c2)n1 | 39.3
14 | CC1(C(=O)N2CCOCC2)CNCCO1 (centres undefined) | 6.9
15 | COc1ccc(OC)c(NC(=O)CSc2ccc3nncn3n2)c1 | 7.25
16 | Cc1cc2c(=O)n3c(nc2s1)CCN(Cc1[nH]cnc1C)CC3 | 54.4
17 | COCCC(=O)N1CCC(c2noc3nc(C)cc(C(F)(F)F)c23)CC1 | 38.1
18 | COc1ncccc1CNC(=O)c1c(C)oc(C)c1C | 5.1
19 | CO[C@H]1CCN(S(=O)(=O)c2cccs2)[C@H]1Cc1ccncc1 | 7.77
20 | CN(CCc1ccccn1)C(=O)c1cn(CCN2CCNCC2)nn1 | -60.7
21 | COCC1CN(Cc2ccncc2)Cc2nnn(CC3CC3)c21 (centres undefined) | 45.1
22 | c1cncc(O[C@H]2COCCN(CC3CC3)C2)c1 | 12.4
23 | Cc1ccsc1CNCCCOc1ccccn1 | -19.1
24 | NC(=O)CCCNC(=O)Cc1csc(Cc2ccccn2)n1 | 46.6
25 | CCC(C(=O)NC1CCCC1)n1ccc2ncccc2c1=O (centres undefined) | -13.2
26 | CC(C)c1nsc(N2CCCOCC2)n1 | 61.6
27 | CC(=O)N1CCC2(CCN(Cc3ccc(Cl)c(C(F)(F)F)c3)CC2)C1 | 73

Row | SMILES | INHIBITION [%]
28 | COCCN1C(=O)CCC12CCC(NC(=O)c1cnccn1)CC2 (centres undefined) | -14.7
29 | NCCNS(=O)(=O)Cc1ccc(Br)cc1 | 16.9
30 | COc1ccc(NC(=O)c2cccc(CN3CCCC3C)c2)cc1OC (centres undefined) | 42.6
31 | CC(C)NC(=O)c1cnc(Sc2nccn2C)c(Cl)c1 | 62.8
32 | COc1ccccc1C(C)N1CCN(S(C)(=O)=O)CC1 (centres undefined) | 51.1
33 | CCOc1ccnc(N2CCN(C(=O)c3cn[nH]c3C)CC2)n1 | -11.4
34 | O=C(NCCN1CCCC1)c1cc2c(s1)CCN2c1ncccn1 | 61.1
35 | Cc1nccn1-c1nccnc1C1CCCN(C)C1 (centres undefined) | 34.55
36 | CCC1COC2(CCN(C(=O)c3ccco3)CC2)C1 (centres undefined) | 22.9
37 | Cc1ccc(NC(=O)Cn2ncc(SCC(N)=O)c(Cl)c2=O)cc1 | 30.5
38 | Cc1n[nH]c(C)c1CCc1n[nH]c(=O)n1Cc1cccs1 | -54.9
39 | CCc1nc(C2CCCN(C(=O)c3ccccc3O)C2)no1 (centres undefined) | 37.9
40 | Cc1cc(C)nc(CN(C)C(=O)c2ccccc2C2CCNC2)c1 (centres undefined) | 47.2
41 | CCc1cnc(COc2ccc(OC3CCCCNC3=O)cc2)o1 (centres undefined) | 78.4
42 | Cc1cc(C)n(-c2cncc(NCCNC(=O)C3CCCC3)n2)n1 | 45.2
43 | CN(C)C(=O)COC[C@@H]1CC[C@H]2[C@H](CCN2c2ncccn2)O1 | 0.542
44 | CC(=O)c1c(F)cccc1N1CCC(C(N)=O)CC1 | -13.1
45 | Cc1ccc(C(CNC(=O)Nc2cn[nH]c2)N2CCOCC2)o1 (centres undefined) | -45.6
46 | O=C(CCNC(=O)c1ccoc1)Nc1cc(F)ccc1F | 24.8
47 | COc1ccccc1CN1CCC(c2nn(CCN)c3nccnc23)C1 (centres undefined) | 52
48 | CC1(C(=O)N2CCOCC2)CN(CC2CCOCC2)CCO1 (centres undefined) | 7.25
49 | COc1ccc(CN2C[C@H]3C[C@H](CN(C)C)O[C@H]3C2)cc1 | 28.4
50 | COc1ccnc(CN2CCC=C(C(C)NC(C)=O)C2)c1OC (centres undefined) | 36.2
51 | CC(C)(C)Oc1ccccc1CNC(=O)C1CCCOC1 (centres undefined) | 29.8
52 | CC(C)(C)c1nccc(N2CCC(OCCN3CCCCC3)C2)n1 (centres undefined) | 66.5
53 | Fc1cc(Cl)cnc1N1CCCC(c2nccn2Cc2ccncc2)C1 (centres undefined) | 31.4
54 | Cc1ccc(N(CCC#N)C(=O)CN2CCCC2c2ccsc2)cc1C (centres undefined) | -10.75
